For 64 compounds, survival results are on record in PubChem BioAssay AID463173 (ICCB-Longwood Screening Facility, Harvard Medical School, 2010).

The structures appear in SMILES notation. In all, about 52,000 compounds went through this assay and about 1,700 (3.3%) were called active. The entries come from a sample that favours actives as a whole. Values without a mark were called inactive. Rule as the data show it: active = survival mostly below about 52% (no sharp cut-off); inactive = mostly above about 56%.

The subject of this experiment is Wild type. Nature of the experiment: growth inhibition of S. aureus wild type versus tarO mutant, primary screen, teichoic acid synthesis inhibitors, RN4220, OD600 (AID 463173). The conditions noted are these: S. aureus RN4220 wild type/DeltatarO growth, OD600, 18 h, active compounds read low, screened at 18.75 µg/mL (by protocol).
On to `CCN(C(=O)CCS(=O)(=O)c1ccc2c(c1)oc(=O)n2C)c1ccc(OC)cc1`, for which the survival is 70%.
In the case of `COC(=O)Cn1c(SCCOc2ccccc2OC)nc2ccccc21`, the survival is 91%.
For the compound `CCN1CCN(c2ncc3c(n2)CCN(Cc2cc(Br)cs2)C3)CC1`, the survival is 1% (active).
Take `FC(F)(F)c1cc(-c2ccccc2)nc2cc(-c3ccccc3)nn12`: the survival is 75%.
As for `CCOc1ccc(S(=O)(=O)c2c(C(=O)c3ccc(CC)cc3)cnc3ccc(C)cc23)cc1`, the figure is 87%; as for `CC(=O)c1cccc(NC(=O)c2sc(-n3nc(C)c(Cc4ccc5c(c4)OCO5)c3C)nc2C)c1`, 94%.
Regarding `CCC1CCCCN1C(=O)COc1ccc(F)cc1` (centres undefined), the survival is 113%.
The same measure for `Cc1ccc2sc(N(Cc3cccnc3)C(=O)CCS(=O)(=O)c3ccccc3)nc2c1C`: 1% (active).
With `CCC(C)NC(=O)CSc1nc2ccc(C(C)C)cc2cc1C#N` (centres undefined), the survival is 103%.
Consider `CN(C)c1ccc(C(CNS(=O)(=O)c2ccc(Br)cc2)N2CCCC2)cc1` (centres undefined), for which the survival is 68%.
The same measure for `CC(C)N(C(=O)Cn1nnc2ccccc21)C(C(=O)NCc1ccco1)c1ccccc1` (centres undefined): 101%; for `O=C(Cn1c(=O)oc2ccccc21)NCc1cccc(Cl)c1`: 78%.
With `CC1(CCC(=O)O)NNC(=S)NN1`, the survival is 101%.
For the compound `Cc1ccc(-n2c(-c3ccc(Br)cc3)nc3c(cnn3-c3ccccc3)c2=O)cc1`, the survival was 66%.
For `COc1ccccc1OCCCCn1c(C2CC(=O)N(c3ccccc3Cl)C2)nc2ccccc21` (centres undefined), the survival is 85%.
As for `Cc1ccc(Cl)cc1NC(=O)c1ccc(-c2nc(CSc3ccccc3)c(C)o2)cc1`, the figure is 55%; as for `Cc1ccc(NC(=O)C(=O)NCC(c2ccc3c(c2)OCO3)N2CCN(c3ccccc3)CC2)cc1` (centres undefined), 75%; as for `Cc1ccccc1C(=O)Nc1sc2c(c1C(=O)N1CCCCC1)CCC(C)C2` (centres undefined), 36%.
Turning to `C=CCc1ccccc1OCCn1c(C2CC(=O)N(Cc3ccc(F)cc3)C2)nc2ccccc21` (centres undefined), the survival is -16% (active).
As for `COc1ccc(CNC(=O)c2ccc3c(c2)N(C)C(=O)C2CCCCN32)cc1OC` (centres undefined), the survival is 59%.
As for `COc1cccc2sc(N3CCN(C(=O)CS(=O)(=O)c4ccc(Cl)cc4)CC3)nc12`, the figure is -6% (active).
In the case of `COc1ccc(-c2nc3sc(CCNS(=O)(=O)c4c(C)cc(C)cc4C)c(C)n3n2)cc1`, the survival was -3% (active).
Turning to `COc1ccccc1Nc1sc(C(=O)c2ccc3c(c2)OCO3)c(N)c1S(=O)(=O)c1ccccc1`, the survival was 83%.
For `OCc1nc2ccccc2n1Cc1ccccc1Cl`, the survival is 111%.
As to `Cc1csc2nc(-c3cccc(NC(=O)C(C)C)c3)cn12`, the survival was 80%.
For the compound `Cc1cccc(OC(=O)c2cc(-c3ccc4c(c3)OCCO4)on2)c1C`, the survival is -6% (active).
For the compound `Cc1ccc(C(=O)COC(=O)CCC(=O)Nc2ccc(Oc3ccccc3)cc2)cc1`, the survival is 90%.
Turning to `CN(Cc1nc(-c2ccc(Cl)cc2)no1)S(=O)(=O)c1ccccc1`, the survival was 82%.
The same measure for `Cc1c(Cl)cccc1-n1ncc(C(=O)NC2CCCC2)c1C1CCN(C(=O)OC(C)(C)C)CC1`: 66%.
With `CCOc1ccccc1NC(=O)Cn1nnc(C(=O)NCc2ccc(F)cc2)c1N`, the survival was 101%.
As for `COc1ccccc1-n1nc(-c2ccccc2)c2cnc3c(F)cc(F)cc3c21`, the figure is 119%; as for `CCn1c(SCC#N)nnc1-c1ccc(S(=O)(=O)N2CCCC2)cc1`, 100%; as for `COc1ccc(CCNC(=O)CSCc2nc(-c3cccc(C)c3)oc2C)cc1OC`, 74%.
Consider `O=C(Cc1ccccc1)Nc1c(C(=O)c2ccccc2)oc2ccccc12`, for which the survival is 7% (active).
With `CCOc1cc(C)c(C(C)C)cc1S(=O)(=O)n1ccnc1CC`, the survival is -11% (active).
Take `CN(Cc1ccccc1)C(=O)c1cc(-c2cccc(Cl)c2)on1`: the survival is -15% (active).
In the case of `Cc1nn(-c2ccccc2)c2sc(C(=O)Nc3ccc(Cl)cc3Cl)cc12`, the survival is 72%.
Regarding `COc1ccc2cc(C(=O)NCc3ccc4c(c3)CCN4C(=O)c3ccc(C)cc3)[nH]c2c1`, the survival is 84%.
Regarding `CCOc1ccc(-c2ncnn2-c2sc3c(c2C#N)CCCCC3)cc1`, the survival was 3% (active).
For `Cc1cccc(N2CCN(C(c3ccc(F)cc3)c3nnc(-c4ccccc4)o3)CC2)c1C` (centres undefined), the survival was 28%.
As for `Cn1ncc2c(NCc3ccc(Cl)cc3)ncnc21`, the survival was 75%.
As to `CCOC(=O)c1c(C)oc2ncnc(N3CCN(c4ccccc4)CC3)c12`, the survival was 68%.
Regarding `COc1ccc(N2CC3=C(C2=O)C(c2ccc(O)c(OC)c2)NC(=O)N3C)cc1` (centres undefined), the survival was 71%.
Turning to `CCCCN1C(=O)c2[nH]nc(-c3ccccc3O)c2C1c1ccc(OCc2ccccc2)c(OC)c1` (centres undefined), the survival is 64%.
As to `COc1ccc(CN2C(=O)N(c3ccc(F)cc3)C(=O)C2CC(=O)Nc2ccccc2)cc1` (centres undefined), the survival was 79%.
Take `COc1ccc(OC)c(-c2cc(C(=O)NC(C)c3ccccc3)no2)c1` (centres undefined): the survival is -12% (active).
Regarding `Cc1nc2sc(C(=O)NCc3ccc(Cl)cc3)c(NC(=O)c3ccccc3)c2c(C)c1C`, the survival was 86%.
For `N#Cc1c(-n2ncnc2-c2cccc(Cl)c2)sc2c1CCCCC2`, the survival was 58%.
As to `CCN(CC)CC(=O)Nc1nc2ccc(OC)cc2s1`, the survival is 103%.
Take `Cc1ccc(-n2ncc(C(=O)NCCCN3CCN(c4cccc(Cl)c4)CC3)c2-n2cccc2)cc1`: the survival is 59%.
Take `Cc1cccc(NC(c2ccccc2C)c2ccc3ccc(C)nc3c2O)n1` (centres undefined): the survival is -3% (active).
In the case of `CCC(Oc1ccccc1)C(=O)Nc1cc(-c2cccc(C)c2)nn1-c1ccccc1` (centres undefined), the survival was 89%.
Regarding `Cc1nc2nc(C)c(NS(=O)(=O)c3ccc(F)cc3)c(=O)n2[nH]1`, the survival was 81%.
For the compound `COc1ccc(C(=O)Nc2cc(-c3nc4ccccc4s3)ccc2OC)cc1`, the survival was 5% (active).
Regarding `CCOc1ccc(C2CC(=O)c3c([nH]c(C(=O)OC4CCCCCC4)c3C)C2)cc1` (centres undefined), the survival is 79%.
As for `Cc1nc(SCc2ccccc2Cl)c(C#N)c(C)c1C`, the survival was -2% (active).
Turning to `CCOc1ccc(CCNC(=O)c2ccc3nc(N4CCC(C)CC4)sc3c2)cc1OCC`, the survival was 73%.
Regarding `CCOc1ccccc1NC(=O)c1cc2ccc3cccnc3c2[nH]1`, the survival is 10% (active).
As for `CC(C)c1ccc(NC(=O)CN2C(=O)CSc3ccc(S(=O)(=O)N4CCCC4)cc32)cc1`, the figure is 91%; as for `Cc1ccc(Cn2c(CNC(=O)CCc3ccccc3)nc3cccnc32)cc1`, 99%; as for `O=C(CSc1nnc(-c2cccc(F)c2)o1)N1c2ccccc2Sc2ccccc21`, 103%.
Turning to `CCN1CCN(c2c(S(=O)(=O)c3ccc(Cl)cc3)cnc3ccccc23)CC1`, the survival was 82%.
Take `COc1ccc(NC(=O)c2csc3c2CCCCC3)cc1`: the survival is 72%.
On to `COc1ccc(Br)cc1C(=O)Nc1cccc2ccc(C)nc12`, for which the survival was 63%.
